# Screening results deposited in PubChem BioAssay by National Center for Advancing Translational Sciences (NCATS).
# This excerpt belongs to a sample that is enriched for hits.
# 12-LOX inh = inhibitors of human 12S-lipoxygenase ALOX12 | purified 12hLO, xylenol orange hydroperoxide absorbance | P18054 | Potency, µM (titrated, usually from 108 µM), without a hit: at the top dose activity change, negative = inhibition, most hits filed as inhibitors | 580,000 tested, 1.1% active; note: potency is the fitted concentration of half-maximal effect
# Target sequence (P18054 whole entry, looked up): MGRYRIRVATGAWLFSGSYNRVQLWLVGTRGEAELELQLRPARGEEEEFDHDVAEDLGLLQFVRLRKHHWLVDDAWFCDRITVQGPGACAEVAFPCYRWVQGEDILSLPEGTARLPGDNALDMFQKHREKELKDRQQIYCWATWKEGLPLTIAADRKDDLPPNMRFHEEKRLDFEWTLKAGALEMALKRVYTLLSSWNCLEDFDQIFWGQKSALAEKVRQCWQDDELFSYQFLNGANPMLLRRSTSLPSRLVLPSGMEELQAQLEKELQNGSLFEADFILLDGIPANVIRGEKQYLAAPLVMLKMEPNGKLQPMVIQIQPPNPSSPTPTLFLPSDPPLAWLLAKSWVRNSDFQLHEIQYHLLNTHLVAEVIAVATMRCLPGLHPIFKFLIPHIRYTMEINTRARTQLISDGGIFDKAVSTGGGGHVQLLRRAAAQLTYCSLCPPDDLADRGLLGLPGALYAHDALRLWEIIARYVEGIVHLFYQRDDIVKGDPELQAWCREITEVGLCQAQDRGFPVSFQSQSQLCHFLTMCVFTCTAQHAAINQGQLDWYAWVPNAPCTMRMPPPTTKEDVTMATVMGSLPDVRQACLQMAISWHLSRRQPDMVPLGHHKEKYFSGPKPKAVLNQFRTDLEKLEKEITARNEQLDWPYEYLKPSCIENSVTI
#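 Purified human 12hLO at 150 nM in 25 mM Hepes, 0.01% Triton X-100, pH 7.0, preincubated 15 min at room temperature with compound. Reaction started with 40 uM arachidonic acid, 30 min at room temperature. Hydroperoxide measured by Fe-xylenol orange, 573/405 nm absorbance ratio.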
# HT1080-NT tox = kills 2HG-producing HT-1080-NT fibrosarcoma cells | HT-1080-NT fibrosarcoma viability, CellTiter-Glo ATP luminescence, 48 h | Potency, µM (highest dose often 46.1 µM), for inactives: top-dose activity, negative = less viability, most hits filed as cytotoxic | 360,000 tested, 1.6% active | AID 686970;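 note: NT is the 2HG producing partner of a matched IDH1 knockdown line; potency is the fitted concentration of half-maximal effect; 0% = DMSO-treated cells and -100% = media-only wells without cells; nearly all actives have a fitted effect of over 55% in size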
#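 Toxicity toward the 2HG-producing NT line was scored as %Activity, normalised to DMSO and no-cell wells, from CellTiter-Glo luminescence after 48 hours' treatment.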
# TDP1 cell CPT = growth inhibition of DT40 Tdp1-/-;hTDP1 cells with camptothecin (screen for TDP1 inhibitors). 420,000 tested, 12% active. chicken DT40 Tdp1-/-;hTDP1 cells + 20 nM CPT, ATP luminescence, 48 h. Potency, µM (series often up to 46.2 µM), without a hit: top-dose activity change, negative = growth inhibition, hits mostly inhibitors; note: potency is the fitted concentration of half-maximal effect; nearly all actives have a fitted effect of over 55% in size
#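 Chicken DT40 Tdp1-/- cells complemented with human TDP1, 400 cells/well, exposed to compounds plus 20 nM camptothecin for at least 48 h at 37 C; viability read as ATP content by CellTiter-Glo luminescence.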
# HT1080 IDH1KD tx = HT-1080 IDH1 knockdown cell toxicity (counter line) | HT-1080 IDH1 knockdown viability, ATP luminescence, 48 h | Potency, µM (top dose mostly 46.1 µM), for inactives: top-dose activity, negative = toxicity, usual class: cytotoxic | 360,000 tested, 2% active;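 note: potency is the fitted concentration of half-maximal effect; 0% = DMSO wells and -100% = cell-free medium wells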
#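 CellTiter-Glo luminescence after 48 h compound exposure at 37 degrees C of IDH1-knockdown HT-1080 cells in 5% FBS RPMI. %Activity scaled between DMSO wells and cell-free media wells, with curves fitted and assigned curve classes.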
# IL-1B inflam inh = blocks inflammasome-driven IL-1 beta release. THP-1 LPS/ATP IL-1B secretion, AlphaLISA, 16 h; active compounds read low. activity change, % at 57.5 µM. 360,000 tested, 4.7% active. AID 743279; in the data active = activity change below about -50%; inconclusive = mostly about -30% to -49%
#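 Secreted IL-1B measured by AlphaLISA bead assay after 16 h compound exposure of THP-1 cells; compounds (final up to 57.5 uM) added 1 h before LPS (250 ng/mL) and ATP (1.25 mM) stimulation; lower signal means less secretion.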
# TDP1 cell noCPT = qHTS for Inhibitors of human tyrosyl-DNA phosphodiesterase 1 (TDP1): qHTS in cells in absence of CPT; 420,000 tested, 15% active; DT40 Tdp1-/- hTDP1 cells, no CPT, ATP luminescence, 48 h; AID 686978, 2013; Potency, µM (top dose mostly 46.2 µM), for the others: at the top dose activity change, negative = growth inhibition, most hits filed as inhibitors; note: potency is the fitted concentration of half-maximal effect; nearly all actives have a fitted effect of over 55% in size
#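 Readout: luminescence from CellTiter-Glo after 30 min in the dark at RT. Cells: DT40 Tdp1-/- with stable hTDP1, 400/well. Exposure: compounds alone, ≥48 hr, 37 °C.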
# An asterisk follows results filed as active; i = inactive; ? = inconclusive; nt = no result given; [ ] = dose if it differs, or a comment. Unless noted, calls come from the whole dose curve; as a rule, active = well fitted curve in the direction sought with a large enough effect; inconclusive = small, poorly fitted or top-dose-only effect, or another doubt; inactive = no such curve, though single readings can be large; an effect the other way counts as inactive or inconclusive. Unless noted, % is set by controls: 0 for no effect and ±100 for the full control effect.
SMILES,12-LOX inh,HT1080-NT tox,TDP1 cell CPT,HT1080 IDH1KD tx,IL-1B inflam inh,TDP1 cell noCPT
COc1ccc(OC)c(C2=NS(=O)(=O)N(C)C(C(=O)Nc3ccc(C(C)=O)cc3)=C2)c1,-21%,-4%,18µM*,-7%,?,15µM*
COc1ccccc1C(=O)NCC(=O)NCCC(c1ccccc1)c1ccccc1,-12%,0%,15µM*,-5%,5,16µM*
CCc1nc2c(c(-c3ccc(Cl)cc3)n1)CCN([S+](=O)([O-])c1cccc(C(F)(F)F)c1)CC2,40%,nt,nt,nt,nt,nt
O=C(NNC(=S)Nc1ccc(F)c(Cl)c1)C1CC1,417%,3%,43%,9%,3,9%
CCc1nccn1CCC(=O)N1CCCC(Nc2ccc(C(C)C)cc2)C1 (stereo not given),-21%,-6%,?,-5%,-6,18µM*
Cc1cc(C)c(C(=O)CSc2nc3ccccc3c(=O)[nH]2)cc1C,0%,-16%,-19%,-4%,32,?
COC(=O)c1ccc(CNC(=O)C23CC4CC(CC(C4)C2)C3)cc1,1%,-5%,-29%,2%,-6,?
COc1ccc2cc(/C=N/NC(=O)c3ccc(CN(c4cccc(Cl)c4Cl)S(C)(=O)=O)cc3)c(Cl)nc2c1,19%,?,18µM*,?,14,15µM*
CC(=O)Nc1ccc(NC(=O)CC2SC(=O)N(CC(=O)c3ccccc3)C2=O)cc1 (stereo not given),-44%,0%,18µM*,5%,-5,21µM*
S=C(NCc1ccco1)Nc1ccc(Cl)c(Cl)c1,28µM*,?,?,?,-101*,?
Cc1ccc(C(C)C)c(OCCSc2nc(-c3cccs3)nc3cc(=O)[nH]n23)c1,1%,nt,?,nt,nt,?
Cc1ccc(C)c(N2CCN(C(=O)Cn3nc(Cc4cccnc4)c4ccccc4c3=O)CC2)c1,-8%,nt,?,nt,nt,23µM*
CCOC(=O)c1c(C)[nH]c(-c2csc(C)n2)c1C,-15%,0%,?,-18%,-15,13µM*
Cc1ccnc(NC(=O)c2ccc([N+](=O)[O-])s2)c1,?,?,16µM*,?,-11,?
CCOC(=O)c1cnc2ccc(OC)cc2c1Nc1cccc(Cl)c1C,4%,nt,nt,nt,nt,nt
COc1ccc(CCNC(=O)c2cc(-c3ccc(Cl)cc3)on2)cc1OC,-21%,nt,-2%,nt,nt,0%
CC1=C(C(=O)OCc2ccccc2)C(c2ccc(Br)cc2)NC(=O)N1CCCCCC(=O)O (stereo not given),-24%,-1%,-7%,-14%,24,-14%
COC(=O)c1sccc1NC(=O)CN(C)NS(=O)(=O)c1ccc(F)cc1,32%,?,18µM*,-27%,-11,?
COc1cccc(NC(=O)Cn2cc(S(=O)(=O)Cc3ccccc3F)c3ccccc32)c1,?,nt,16µM*,nt,nt,18µM*
CS/C(=N\S(=O)(=O)c1cccs1)Nc1cccc(Cl)c1C,-9%,-4%,15µM*,-11%,0,?
CN(CC(=O)Nc1c(Cl)cccc1C(F)(F)F)C1CCc2ccccc21 (stereo not given),-15%,nt,nt,nt,nt,nt
O=C(N/N=C/c1ccc(Cl)cc1Cl)c1cccc(N2CCCC2=O)c1,6%,-4%,-27%,-8%,?,-23%
CCCc1cnc(Nc2nc(C(N)Cc3ccc(OC)cc3)cs2)nc1 (stereo not given),-22%,21µM*,?,?,?,?
O=[N+]([O-])c1ccccc1/C=N/Nc1nnc(-c2ccccc2)c(-c2ccccc2)n1,30%,7%,2.1µM*,19%,10,1.6µM*
COc1ccc(CCC(C)N2CCC(CO)(Cc3ccccc3)CC2)cc1 (stereo not given),?,-22%,?,-18%,-57*,?
SMILES,12-LOX inh,HT1080-NT tox,TDP1 cell CPT,HT1080 IDH1KD tx,IL-1B inflam inh,TDP1 cell noCPT
COc1ccc(OCc2nn3c(-c4ccco4)nnc3s2)cc1,4%,-3%,?,-3%,-5,?
C=CCn1c(C)cc(C(=O)CSc2nc3ccccc3c(=O)[nH]2)c1C,?,-18%,16µM*,?,-19,21µM*
COc1ccc2[nH]c(C(=O)N3CCC(CO)(Cc4cccc(C(F)(F)F)c4)CC3)c(C)c2c1,?,-10%,?,-1%,?,21µM*
Cc1ccc(C(=O)N2C(C(=O)NCC3CCCO3)COC23CCN(C(=O)c2cccs2)CC3)cc1 (stereo not given),36%,nt,nt,nt,nt,nt
Cc1nnc(SCCn2c(N3CCC(Cc4ccccc4)CC3)nc3c2c(=O)[nH]c(=O)n3C)s1,nt,9%,?,11%,27,16µM*
C(=N\Nc1nc2ccccc2[nH]1)/C1CCCCC1,34%,?,18µM*,?,38,?
CCOC(=O)c1ccc(NC(=S)NCc2ccc(F)cc2)cc1,?,-4%,?,1%,15,?
O=[N+]([O-])c1ccc(Sc2ccc(Cl)c(Cl)c2)nc1,-3%,2%,?,-4%,-58*,-29%
O=C(NC1CCN(c2cc(-c3ccc(F)cc3)[nH]n2)CC1)c1ccc(OC(F)(F)F)cc1,1%,nt,nt,nt,nt,nt
c1ccc(COc2cccc(CNCc3cccnc3)c2)cc1,?,-9%,-23%,-3%,-1,?
CCC(=O)Nc1cc(C)c(O)c(-c2nc3ncccc3o2)c1,?,nt,-29%,nt,nt,?
Cc1ccc(Cl)c(NC(=O)COC(=O)c2ccccc2C(=O)c2ccc(Cl)c([N+](=O)[O-])c2)c1Cl,-7%,?,-103%,?,-105*,10µM*
CC1CCN(Cc2c(O)ccc3c(=O)c(-c4nc5ccccc5s4)c(N)oc23)CC1,-9%,-1%,?,-6%,41,?
Oc1ccc(C[C@H]2CNC(=S)N2C[C@H]2CCCN2C[C@H](Cc2ccccc2)N2C[C@H](Cc3ccc(O)cc3)N(CC3CCCCCC3)C2=S)cc1,?,29µM*,15µM*,18µM*,0,16µM*
Clc1cccc(CNc2ccn3nc(-c4cccc(OCc5ccccc5)c4)cc3n2)c1,-4%,?,?,9.2µM*,-27,?
Cc1ccc(-n2cnc3sc4c(c3c2=O)CCC4)cc1,2%,nt,nt,nt,nt,nt
CCc1ccc(OCC(=O)N(Cc2cccs2)c2ccc(Cl)cc2)cc1,0%,nt,?,nt,nt,?
